Compound activity as filed in PubChem BioAssay.
USP30 block: inhibitors of human USP30 deubiquitinase; purified USP30, Ub-rhodamine cleavage fluorescence; inhibition, % at 25 µM; 47,000 tested, 5.3% active; AID 1645860
USP17 inh: inhibitors of human USP17 deubiquitinase. 47,000 tested, 6.5% active. purified USP17, Ub-rhodamine cleavage fluorescence, 3 h. inhibition, % at 50 µM
USP10 block: inhibitors of human USP10 deubiquitinase. inhibition, % at 20 µM. Q14694. purified USP10, Ub-rhodamine fluorescence, 60 min. 47,000 tested, 1.1% active
USP8 inh: blocks human USP8 ubiquitin-rhodamine cleavage; AID 1645853; inhibition, % at 20 µM; 47,000 tested, 4.2% active; purified USP8, Ub-rhodamine cleavage fluorescence, 30 min
USP7 block: inhibitors of human USP7 deubiquitinase; Q93009; purified USP7, Ub-rhodamine cleavage fluorescence; inhibition, % at 20 µM; 47,000 tested, 0.3% active; AID 1645854
UCHL1 block: inhibitors of human UCHL1 deubiquitinase; purified UCHL1, Ub-rhodamine cleavage fluorescence; P09936; 47,000 tested, 0.2% active; inhibition, % at 20 µM
* marks the source's active call; other numbers are inactive results; / = no result given. Hits are enriched below; roughly 13% of the tested compounds scored in any of these assays. Cut-off read from the data, not from the text of the source: active = inhibition above about 30%; inactive = the rest.

SMILES	USP30 block	USP17 inh	USP10 block	USP8 inh	USP7 block	UCHL1 block
COc1cc2c(=O)n(CC3CCCO3)c(=O)n(CC(=O)Nc3ccc4c(c3)OCCO4)c2cc1OC (configuration not stated)	38*	49*	-1	12	6	2
COCC1CN(C(=O)c2ccoc2)Cc2cnn(CC3CCOCC3)c21 (configuration not stated)	-5	-19	-2	-200	-4	-2
Cc1ccc(CS(=O)(=O)c2cn(CC(=O)Nc3cccc(F)c3)c3ccccc23)cc1	-38	9	3	25	-4	3
CN(C1CCCCC1)S(=O)(=O)c1ccc(NC(=O)C2CCCCC2)cc1	18	1	15	30	5	0
Cc1nc(SCC(=O)NCC2CCCO2)c2oc3ccccc3c2n1 (configuration not stated)	0	4	0	0	0	0
O=C(Cn1cc(S(=O)(=O)Cc2cccc(F)c2)c2ccccc21)N1CCCCCC1	6	5	1	0	-48	1
COc1ccc(S(=O)(=O)N2CCC3(CC2)OC(=O)Nc2ccccc23)cc1	19	64*	5	39*	8	3
O=C(NCCc1cccnc1)c1nc(-c2cn(-c3nccs3)cn2)n2ccccc12	-108	45*	-11	-16	-4	-3
Cc1ccc(-n2nnnc2-c2cnc(C)nc2-c2ccc(Cl)cc2)cc1	1	-1	-1	-12	4	4
Cc1cc(C)cc(-n2c(-c3ccccc3)cn3c4c(=O)n(C)c(=O)n(C)c4nc23)c1	7	0	2	2	2	0
O=C(NCc1ccc2c(c1)OCO2)c1ccc(C2SCC(=O)N2Cc2ccco2)cc1 (configuration not stated)	5	56*	7	36*	7	5
COc1ccc(-n2ccn3c(CCC(=O)NCc4ccccc4)nnc3c2=O)cc1	8	0	2	19	3	-1
COc1ccc(CNC(=O)CSc2nc3nc(C)ccc3o2)cc1	11	52*	8	-33	1	2
CCOC(=O)N1CCC(NS(=O)(=O)c2ccc(-c3ccon3)s2)CC1	-4	-5	-1	-28	-2	-4
C[C@H]1[C@H]2C[C@]3(C)CCC([C@H](C)CO)=C3C/C=C(/C=O)[C@@H]2C(=O)[C@H]1O	-5	-16	-3	-3	2	-4
